The record followed here is the supplement of paper PMC6279402.

SMILES strings stand for the structures. ± gives the standard deviation of the averaged measurements.

The test system of this assay is A549. In words: relative viability (normalised to negative control = 1, bortezomib = 0) (fraction); higher = less cytotoxic. The settings on record: inflammatory serum-free RHB-A with cytokines + LPS, 5 d + 24 h CellTiter-Blue. (Resazurin is reduced to fluorescent resorufin, in cell work by metabolically active cells.)
The mark [1] stands for this setting: compound 30 nM, GSK126 pretreatment: 5 uM GSK126.
Setting [2] is: compound 30 nM, GSK126 pretreatment: none (vehicle).
The mark [3] stands for this setting: compound 300 nM, GSK126 pretreatment: 5 uM GSK126.
Setting [4] is: compound 300 nM, GSK126 pretreatment: none (vehicle).

On to `N#CCNC(=O)c1ccc(-c2ccnc(Nc3ccc(N4CCOCC4)cc3)n2)cc1`, for which the relative viability reads like this: under setting [1], 0.933 ± 0.027; under setting [2], 0.961 ± 0.042; under setting [3], 1.22 ± 0.083; under setting [4], 1.4 ± 0.038.
Turning to `CC(C)(C#N)c1cc(Cn2cncn2)cc(C(C)(C)C#N)c1` [Anastrozole; Arimidex], the relative viability was determined as 0.743 ± 0.051 under setting [1], 0.792 ± 0.039 under setting [2], 0.804 ± 0.086 under setting [3] and 0.896 ± 0.04 under setting [4].
The like results for `O=C1NC(=O)/C(=C/c2ccc3c(c2)OC(F)(F)O3)S1` were, in that order, 0.939 ± 0.15, 0.969 ± 0.17, 1.01 ± 0.14 and 0.968 ± 0.092.
The matching figures for `Cc1[nH]nc2ccc(-c3cncc(OC[C@@H](N)Cc4ccccc4)c3)cc12`: 0.871 ± 0.14, 0.766 ± 0.094, 0.17 ± 0.011 and 0.273 ± 0.056.
The like results for `Nc1cc(C(F)(F)F)c(-c2cc(N3CCOCC3)nc(N3CCOCC3)n2)cn1` were, in that order, 0.85 ± 0.082, 0.771 ± 0.058, 0.664 ± 0.064 and 0.751 ± 0.052.
For `N#Cc1c(O)c2c(-c3ccc(-c4ccccc4O)cc3)csc2[nH]c1=O`, the relative viability came out at 0.86 ± 0.15 under setting [1], 0.937 ± 0.13 under setting [2], 0.938 ± 0.18 under setting [3] and 0.942 ± 0.11 under setting [4].
As for `CCC[C@H](NC(=O)/C(C#N)=C/c1cccc(Br)n1)c1ccccc1`, the relative viability runs as follows: under setting [1], 0.926 ± 0.078; under setting [2], 0.929 ± 0.044; under setting [3], 0.973 ± 0.14; under setting [4], 1.04 ± 0.065.
In the case of `Cc1cc(Nc2nc(N[C@@H](C)c3ccc(F)cc3)c(C#N)cc2F)n[nH]1`, the relative viability under setting [1] was 1.23 ± 0.055, the relative viability under setting [2] came to 1.16 ± 0.11, the relative viability under setting [3] is 0.269 ± 0.021 and the relative viability under setting [4] turned out to be 0.309 ± 0.027.
In the case of `C/C(=C\c1csc(C)n1)[C@@H]1C[C@@H]2O[C@]2(C)CCC[C@H](C)[C@H](O)[C@@H](C)C(=O)C(C)(C)[C@@H](O)CC(=O)N1` [Ixabepilone], the relative viability turned out to be 0.464 ± 0.084 under setting [1], 0.269 ± 0.068 under setting [2], 0.386 ± 0.016 under setting [3] and 0.288 ± 0.043 under setting [4].
Turning to `COC(=O)Nc1ccc(-c2nc(N3CCOCC3)c3cnn(C4CCN(C(=O)OC)CC4)c3n2)cc1`, the relative viability was 0.691 ± 0.035 under setting [1], 0.715 ± 0.019 under setting [2], 0.489 ± 0.036 under setting [3] and 0.588 ± 0.04 under setting [4].
`CN(Cc1cnc2nc(N)nc(N)c2n1)c1ccc(C(=O)N[C@@H](CCC(=O)O)C(=O)O)cc1` [Methotrexate hydrate; Methotrexate]: the relative viability under setting [1] stood at 0.813 ± 0.055, the relative viability under setting [2] came to 0.84 ± 0.052, the relative viability under setting [3] stood at 0.797 ± 0.17 and the relative viability under setting [4] worked out at 0.947 ± 0.086.
The matching figures for `Nc1nc(Cl)nc2c1ncn2[C@H]1C[C@H](O)[C@@H](CO)O1` [Cladribine]: 0.723 ± 0.12, 0.729 ± 0.099, 0.386 ± 0.1 and 0.305 ± 0.075.
The like results for `CC(C)(C)c1cc(NC(=O)Nc2ccc(-c3cn4c(n3)sc3cc(OCCN5CCOCC5)ccc34)cc2)no1` were, in that order, 0.952 ± 0.016, 0.898 ± 0.068, 1.05 ± 0.087 and 1 ± 0.031.
The matching figures for `CCN(CCO)CCCOc1ccc2c(Nc3cc(CC(=O)Nc4cccc(F)c4)[nH]n3)ncnc2c1` [AZD1152-HQPA(Barasertib)]: 0.73 ± 0.079, 0.714 ± 0.031, 0.813 ± 0.13 and 0.696 ± 0.037.
In the case of `COc1cc2ncnc(Nc3ccc(F)c(Cl)c3)c2cc1OCCCN1CCOCC1` [Gefitinib(Iressa); Gefitinib], the relative viability reads like this: under setting [1], 0.922 ± 0.11; under setting [2], 0.873 ± 0.084; under setting [3], 0.488 ± 0.11; under setting [4], 0.472 ± 0.045.
Consider `COc1ccc(S(=O)(=O)N(C(C)=O)c2ccccc2/C=C/c2cc[n+]([O-])cc2)cc1`, for which the relative viability amounted to 0.924 ± 0.032 under setting [1], 0.914 ± 0.033 under setting [2], 0.663 ± 0.032 under setting [3] and 0.623 ± 0.056 under setting [4].
As to `CO[C@H]1C(=O)[C@]2(C)[C@@H](OC)C[C@H]3OC[C@@]3(OC(C)=O)[C@H]2[C@H](OC(=O)c2ccccc2)[C@]2(O)C[C@H](OC(=O)[C@H](O)[C@@H](NC(=O)OC(C)(C)C)c3ccccc3)C(C)=C1C2(C)C` [Cabazitaxel], the relative viability under setting [1] was 0.487 ± 0.065, the relative viability under setting [2] was 0.349 ± 0.054, the relative viability under setting [3] was determined as 0.541 ± 0.061 and the relative viability under setting [4] came to 0.421 ± 0.077.
For the compound `CC(C)C[C@H](NC(=O)[C@H](CCc1ccccc1)NC(=O)CN1CCOCC1)C(=O)N[C@@H](Cc1ccccc1)C(=O)N[C@@H](CC(C)C)C(=O)[C@@]1(C)CO1` [Carfilzomib], the relative viability under setting [1] was -0.00043 ± 0.0042, the relative viability under setting [2] was 0.0294 ± 0.0064, the relative viability under setting [3] is -0.00389 ± 0.00043 and the relative viability under setting [4] is -0.00499 ± 0.0011.
`Cn1c(=O)n(-c2ccc(C(C)(C)C#N)cc2)c2c3cc(-c4cnc5ccccc5c4)ccc3ncc21`: the relative viability reads like this: under setting [1], 0.581 ± 0.063; under setting [2], 0.624 ± 0.034; under setting [3], 0.209 ± 0.0083; under setting [4], 0.21 ± 0.0091.
The matching figures for `O=C(Nc1c[nH]nc1-c1nc2ccc(CN3CCOCC3)cc2[nH]1)NC1CC1`: 0.71 ± 0.039, 0.663 ± 0.021, 0.336 ± 0.034 and 0.279 ± 0.077.
Regarding `NC(=O)Nc1cc(-c2cccc(F)c2)sc1C(=O)N[C@H]1CCCNC1`, the relative viability was 0.407 ± 0.061 under setting [1], 0.389 ± 0.034 under setting [2], 0.253 ± 0.082 under setting [3] and 0.194 ± 0.021 under setting [4].
In the case of `C/C=C1\NC(=O)[C@H]2CSSCC/C=C/[C@H](CC(=O)N[C@H](C(C)C)C(=O)N2)OC(=O)[C@H](C(C)C)NC1=O` [Depsipeptide], the relative viability was 0.00208 ± 0.0052 under setting [1], 0.00595 ± 0.0056 under setting [2], -0.0034 ± 0.0005 under setting [3] and -0.00514 ± 0.00076 under setting [4].
Regarding `CN(c1ncccc1CNc1nc(Nc2ccc3c(c2)CC(=O)N3)ncc1C(F)(F)F)S(C)(=O)=O`, the relative viability under setting [1] stood at 0.902 ± 0.22, the relative viability under setting [2] is 0.907 ± 0.16, the relative viability under setting [3] was determined as 0.907 ± 0.12 and the relative viability under setting [4] was 0.891 ± 0.13.
Take `Cc1cnc(Nc2ccc(N3CCN(C)CC3)cc2)nc1Nc1cccc(S(=O)(=O)NC(C)(C)C)c1`: the relative viability was 1.22 ± 0.15 under setting [1], 1.2 ± 0.08 under setting [2], 1.2 ± 0.023 under setting [3] and 1.27 ± 0.053 under setting [4].
Turning to `CO[C@H]1C[C@@H]2CC[C@@H](C)[C@@](O)(O2)C(=O)C(=O)N2CCCC[C@H]2C(=O)O[C@H]([C@H](C)C[C@@H]2CC[C@@H](O)[C@H](OC)C2)CC(=O)[C@H](C)/C=C(\C)[C@@H](O)[C@@H](OC)C(=O)[C@H](C)C[C@H](C)/C=C/C=C/C=C/1C` [Sirolimus; RAPAMYCIN; Rapamycin(Sirolimus); Rapamycin], the relative viability reads like this: under setting [1], 0.576 ± 0.08; under setting [2], 0.588 ± 0.064; under setting [3], 0.552 ± 0.066; under setting [4], 0.558 ± 0.07.
On to `COc1cc2c(Oc3ccc(NC(=O)C4(C(=O)Nc5ccc(F)cc5)CC4)cc3F)ccnc2cc1OCCCN1CCOCC1`, for which the relative viability amounted to 0.797 ± 0.081 under setting [1], 0.789 ± 0.037 under setting [2], 0.57 ± 0.1 under setting [3] and 0.573 ± 0.074 under setting [4].
With `COc1cc2nccc(Oc3ccc(NC(=O)C4(C(=O)Nc5ccc(F)cc5)CC4)cc3)c2cc1OC` [XL184; Cabozantinib], the relative viability under setting [1] worked out at 0.903 ± 0.061, the relative viability under setting [2] was determined as 0.875 ± 0.12, the relative viability under setting [3] came to 0.986 ± 0.043 and the relative viability under setting [4] was 0.974 ± 0.014.
